VP16 counter – counter-screen for ROR gamma inhibitors: Gal4-VP16 reporter. Drosophila S2 Gal4-VP16 UAS-luciferase, luminescence, 20 h. Potency, µM (top dose mostly 53.6 µM), hits mostly inhibitors. 310,000 tested, 3.5% active. AID 2546;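 note: Gal4-VP16 expression switched on by copper sulfate through the metallothionein promoter; nearly all actives have a fitted effect of over 50% in size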
LDHA block – inhibitors of human lactate dehydrogenase A. activity change, % (values are at about 110 or 230 µM). purified LDHA, NADH/diaphorase-resazurin fluorescence; stronger effect = lower value. P00338. 480,000 tested, 0.15% active. AID 1347041; in the data active = activity change below about -30%; inconclusive = mostly about -25% to -30%
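Enzyme activity of human lactate dehydrogenase 5 (2 nM; 0.06 mM NADH, 0.2 mM pyruvate, 5 min, RT) is measured via a resazurin/diaphorase fluorescence readout of residual NADH.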
TDP1 cell noCPT – qHTS for Inhibitors of human tyrosyl-DNA phosphodiesterase 1 (TDP1): qHTS in cells in absence of CPT; DT40 Tdp1-/- hTDP1 cells, no CPT, ATP luminescence, 48 h; Potency, µM (series often up to 46.2 µM), hits mostly inhibitors; 420,000 tested, 15% active; note: nearly all actives have a fitted effect of over 55% in size
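No-CPT arm: Tdp1-/-;hTDP1 DT40 cells (400/well) plus compounds, incubated ≥48 hr at 37 °C. Readout CellTiter-Glo luminescence.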
RORg inh – ROR gamma (mouse) transcription inhibition | Drosophila S2 Gal4-RORgamma UAS-luciferase reporter, 20 h | Potency, µM (doses to about 53.6 µM), actives largely listed as inhibitors | 310,000 tested, 5.4% active; note: nearly all actives have a fitted effect of over 60% in size
Target sequence (P51450 whole entry, looked up, the tested form may be a part): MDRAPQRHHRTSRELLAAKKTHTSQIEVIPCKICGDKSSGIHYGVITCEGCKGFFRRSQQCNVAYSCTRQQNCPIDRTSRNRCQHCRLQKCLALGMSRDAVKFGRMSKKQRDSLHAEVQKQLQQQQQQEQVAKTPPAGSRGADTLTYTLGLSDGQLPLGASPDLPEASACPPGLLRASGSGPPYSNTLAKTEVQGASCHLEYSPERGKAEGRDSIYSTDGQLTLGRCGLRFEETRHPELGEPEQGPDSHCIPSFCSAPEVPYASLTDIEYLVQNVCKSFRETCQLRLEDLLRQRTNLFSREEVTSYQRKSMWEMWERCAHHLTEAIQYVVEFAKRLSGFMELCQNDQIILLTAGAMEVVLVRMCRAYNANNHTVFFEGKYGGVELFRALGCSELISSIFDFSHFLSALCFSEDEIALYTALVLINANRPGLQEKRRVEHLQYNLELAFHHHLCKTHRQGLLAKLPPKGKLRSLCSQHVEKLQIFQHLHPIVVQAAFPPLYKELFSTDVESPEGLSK
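In this cell-based reporter format, copper sulfate (700 uM final) drives Gal4–ROR gamma fusion expression from a metallothionein promoter in Drosophila Schneider cells; compounds preincubated 1 hr, reporter read after 20 hr at ambient temperature.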
DT40 TDP1 CPT – DT40-hTDP1 cell growth loss with CPT | chicken DT40 Tdp1-/-;hTDP1 cells + 20 nM CPT, ATP luminescence, 48 h | Potency, µM (top dose mostly 46.2 µM), actives largely listed as inhibitors | 420,000 tested, 12% active; note: nearly all actives have a fitted effect of over 55% in size
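Chicken DT40 Tdp1-/- cells stably complemented with human TDP1 were seeded at 400 cells/well in medium containing 20 nM camptothecin, exposed to pin-transferred compounds, and grown at 37 °C for at least 48 hr. Viability was read as ATP luminescence.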
IL-1B inflam inh – inhibitors of inflammasome signaling (IL-1 beta secretion); THP-1 LPS/ATP IL-1B secretion, AlphaLISA, 16 h; stronger effect = lower value; activity change, % at 57.5 µM; 360,000 tested, 4.7% active; in the data active = activity change below about -50%; inconclusive = mostly about -30% to -49%
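THP-1 cells pretreated 1 hr with compounds (up to 57.5 uM final), then stimulated with LPS (250 ng/mL final) plus ATP (1.25 mM final); secreted IL-1B measured by AlphaLISA after 16 hr, decreased signal indicating inhibition.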
A number is an active result; – = inactive; ? = inconclusive; · = no result shown; [ ] = dose if it differs, or a comment. This is a sample that favours compounds with a hit; in the whole collection about 18% have one here. Unless noted, calls come from the whole dose curve; as a rule, active = well fitted curve in the direction sought with a large enough effect; inconclusive = small, poorly fitted or top-dose-only effect, or another doubt; inactive = no such curve, though single readings can be large; an effect the other way counts as inactive or inconclusive.

SMILES	VP16 counter	LDHA block	TDP1 cell noCPT	RORg inh	DT40 TDP1 CPT	IL-1B inflam inh
O=C1CN(CC(=O)c2c[nH]c3ccccc23)CCN1	·	–	·	·	·	·
C[C@@H](NC(=O)c1nc[nH]c1C(=O)NCc1ccc(CNC(=O)OC(C)(C)C)cc1)c1ccccc1	·	–	23.1µM	·	?	–
COc1ccc2c(C)c(CCC(=O)N3CCC(OCc4ccccc4)CC3)c(=O)oc2c1	·	–	·	·	·	·
CCCCCOc1ccc(C(=O)N(Cc2ccccc2)C2CCS(=O)(=O)C2)cc1 (configuration not stated)	·	–	20.6µM	·	?	·
O=C(Nc1cccc([N+](=O)[O-])c1)C12CC3CC(C1)CC(n1cnc([N+](=O)[O-])n1)(C3)C2	–	–	?	–	26µM	–
O=C1C=C(C2CCCCC2)C(=O)c2ccccc21	·	–	15µM	·	21µM	–
Cc1cc(C)c(OCCCNC2CCCC2)c(Br)c1	–	–	7.31µM	–	13µM	-54.7
Fc1cccc(CSc2ccc3nnc(-c4cccnc4)n3n2)c1	–	–	16µM	–	?	–
CCOC(=O)c1ccc(NC(=O)C2CCN(S(=O)(=O)c3ccccc3)CC2)cc1	·	–	?	·	26µM	–
COc1ccccc1CNC(=O)CCC1N=C2c3ccccc3N=C(SCc3ccc(C)cc3C)N2C1=O (configuration not stated)	·	–	?	·	16µM	·
CC(C)CSc1nc2c(c(=O)n(C)c(=O)n2C)n1CCCc1ccccc1	·	–	·	·	·	·
CNC(=O)c1ccc(-c2sc3nc(N4CCOCC4)c4c(c3c2N)CC(C)(C)OC4)o1	–	–	18µM	–	21µM	–
CCn1c(-c2nn(C)c(C)c2Cl)n[nH]c1=S	?	–	–	?	–	–
O=c1oc2ccc(Cl)cc2cc1-c1nc(-c2ccc(F)cc2)no1	·	–	·	·	·	·
COc1ccc(NC(=O)c2cccc3c2C(=O)N(C2CCCCC2)C3)cc1	–	–	18µM	–	18µM	–
Fc1ccc(SCCSc2nnc(-c3ccccc3F)n2C2CC2)cc1	·	–	·	·	·	·
CCn1c2ccccc2c2cc(NC(=O)c3ccccc3[N+](=O)[O-])ccc21	–	–	23µM	?	21µM	–
O=C(NCCNC(=O)c1ccccc1O)c1ccccc1O	–	–	–	–	?	–
CC(C)(C)C(=O)CSc1nc2ccsc2c(=O)n1Cc1ccccc1F	·	–	?	·	?	·
Cc1cccc(N2CCN(C(=O)CCS(=O)(=O)c3ccc4c(c3)NC(=O)CO4)CC2)c1C	–	–	?	–	?	–
O=C(C[n+]1ccccc1Br)c1ccc(O)c(O)c1	·	–	–	·	–	·
CCCCCCCCN1C(=O)[C@H](CC(=O)N2CCCC2)C[C@@]2(C(=O)OC)CC(C)(C)CC=C12	·	–	?	·	9.2µM	–
Cc1ccccc1C(=O)Nc1cccc(-c2cn3ccccc3n2)c1	–[10 µM]	–	?	–	?	-80
COc1cccc(CNC(=O)Nc2cn(CC(C)C)c(=O)c3ccccc23)c1	·	–	?	·	–	·
CCCCC(c1nnnn1CC1CCCO1)N1CCN(c2ccccc2)CC1 (configuration not stated)	–	–	–	–	–	–
SMILES	VP16 counter	LDHA block	TDP1 cell noCPT	RORg inh	DT40 TDP1 CPT	IL-1B inflam inh
COc1cccc(CNC(=O)CSc2c3c(nc4ccc(Cl)cc24)CCCC3)c1OC	·	–	9.2µM	·	7.31µM	·
CCN(CC)S(=O)(=O)c1ccc(-c2nnc(SCC(N)=O)n2CC)cc1	–	–	–	–	–	–
CCCN1C(SCC(=O)Nc2c(C)cccc2C)=NS(=O)(=O)c2ccccc21	·	–	·	·	·	·
COc1ccc(NC(=S)NCc2ccc3c(c2)cc(C)n3C)cc1	11µM	–	?	4.5µM	18µM	–
CCCOc1ccc(-c2nc(C#N)c(NCCc3ccc(OC)c(OC)c3)o2)cc1	·	–	·	·	·	·
Cc1cccc2c(=O)cc(C(F)(F)F)[nH]c12	?	–	?	?	?	–
CCCCC[C@H](C)N1C[C@@H](COCc2ccccc2)Oc2cc(N3CC[C@H](O)C3)ccc2S1(=O)=O	·	–	?	·	?	–
O=C(NC1CCCC1)c1sc2ccccc2c1Cl	·	–	·	·	·	·
S=C(NCCc1ccccc1)NCCc1ccccc1	10µM	–	?	7.1µM	?	–
O=C(CNc1nc(Nc2ccccc2)nc(Nc2ccccc2)n1)Nc1ccccc1	·	–	·	·	·	·
CC(NC(=O)c1ccc(C(=O)c2ccccc2)cc1)c1ccc(S(N)(=O)=O)cc1 (configuration not stated)	·	–	?	·	–	-52
CCOc1ccc(-c2[nH]ncc2Oc2ccccc2OCC)c(O)c1	?	–	?	10µM	6.5µM	–
O=C1CSC(c2cn(-c3ccccc3)nc2-c2ccccc2)N1Cc1ccco1 (configuration not stated)	?	–	18.4µM	–	?	–
COc1ccc2c(c1)CCC/C2=N\Nc1nc(C(=O)NN)cs1	13µM	–	?	3.5µM	?	·
CC(=O)Nc1ccc(S(=O)(=O)NCCS(=O)(=O)N2CCN(c3ccccc3F)CC2)cc1	–	–	20.6µM	–	16.4µM	–
C=CCN(c1ccccc1)S(=O)(=O)c1cccc(C(=O)NCC(c2cccs2)N2CCOCC2)c1 (configuration not stated)	·	–	7.3µM	·	13µM	–
CCOc1cc(/C=C\[N+](=O)[O-])ccc1OCC(=O)N1CCOCC1	5.6µM	–	2.3µM	4.5µM	2.6µM	-107
COc1cc(NC(=O)CCc2c(C)c3ccc(C)cc3oc2=O)cc(OC)c1	·	–	·	·	·	·
CC(C)CCNC(=O)C1(C)CCC(=O)N1Cc1ccccc1Cl (configuration not stated)	·	–	·	·	·	·
O=C(c1ccc(Cl)s1)N1CCN(c2cccc(C(F)(F)F)c2)CC1	·	–	·	·	·	·
Cc1ccc(N2CN(Cc3cccnc3)CNC2=S)cc1	–	–	–	–	–	–
CCCNC(=O)CN(C)C(=O)c1cc2ccccc2n1C	·	–	·	·	·	·
COc1ccc(OC)c(NC(=O)C(C)OC(=O)c2ccsc2)c1 (configuration not stated)	·	–	·	·	·	·
Cc1cc(C(F)(F)F)nn1Cc1n[nH]c(=S)n1Cc1ccccc1	6.31µM	–	–	?	–	?

Bioassay records from PubChem BioAssay.
